Source: the supplement of paper PMC11732987, “Enantioselective OTUD7B fragment discovery through chemoproteomics screening and high-throughput optimisation” (Communications Chemistry, 2025)

Assays:
Assay in all cases: log2 ratio of Biotin-Ahx-Ub-VS probe labelling (fragment/DMSO); higher = less target engagement (more negative = stronger competition), active = hit call of the paper (q ≤ 0.05, log2 ratio ≤ -1)
Conditions in all cases: compound concentration: 200 uM; treatment time: 3 h
USP34 = USP34 (UniProt Q70CQ2)
USP34, sequence (Q70CQ2 whole entry, the tested form may be a part): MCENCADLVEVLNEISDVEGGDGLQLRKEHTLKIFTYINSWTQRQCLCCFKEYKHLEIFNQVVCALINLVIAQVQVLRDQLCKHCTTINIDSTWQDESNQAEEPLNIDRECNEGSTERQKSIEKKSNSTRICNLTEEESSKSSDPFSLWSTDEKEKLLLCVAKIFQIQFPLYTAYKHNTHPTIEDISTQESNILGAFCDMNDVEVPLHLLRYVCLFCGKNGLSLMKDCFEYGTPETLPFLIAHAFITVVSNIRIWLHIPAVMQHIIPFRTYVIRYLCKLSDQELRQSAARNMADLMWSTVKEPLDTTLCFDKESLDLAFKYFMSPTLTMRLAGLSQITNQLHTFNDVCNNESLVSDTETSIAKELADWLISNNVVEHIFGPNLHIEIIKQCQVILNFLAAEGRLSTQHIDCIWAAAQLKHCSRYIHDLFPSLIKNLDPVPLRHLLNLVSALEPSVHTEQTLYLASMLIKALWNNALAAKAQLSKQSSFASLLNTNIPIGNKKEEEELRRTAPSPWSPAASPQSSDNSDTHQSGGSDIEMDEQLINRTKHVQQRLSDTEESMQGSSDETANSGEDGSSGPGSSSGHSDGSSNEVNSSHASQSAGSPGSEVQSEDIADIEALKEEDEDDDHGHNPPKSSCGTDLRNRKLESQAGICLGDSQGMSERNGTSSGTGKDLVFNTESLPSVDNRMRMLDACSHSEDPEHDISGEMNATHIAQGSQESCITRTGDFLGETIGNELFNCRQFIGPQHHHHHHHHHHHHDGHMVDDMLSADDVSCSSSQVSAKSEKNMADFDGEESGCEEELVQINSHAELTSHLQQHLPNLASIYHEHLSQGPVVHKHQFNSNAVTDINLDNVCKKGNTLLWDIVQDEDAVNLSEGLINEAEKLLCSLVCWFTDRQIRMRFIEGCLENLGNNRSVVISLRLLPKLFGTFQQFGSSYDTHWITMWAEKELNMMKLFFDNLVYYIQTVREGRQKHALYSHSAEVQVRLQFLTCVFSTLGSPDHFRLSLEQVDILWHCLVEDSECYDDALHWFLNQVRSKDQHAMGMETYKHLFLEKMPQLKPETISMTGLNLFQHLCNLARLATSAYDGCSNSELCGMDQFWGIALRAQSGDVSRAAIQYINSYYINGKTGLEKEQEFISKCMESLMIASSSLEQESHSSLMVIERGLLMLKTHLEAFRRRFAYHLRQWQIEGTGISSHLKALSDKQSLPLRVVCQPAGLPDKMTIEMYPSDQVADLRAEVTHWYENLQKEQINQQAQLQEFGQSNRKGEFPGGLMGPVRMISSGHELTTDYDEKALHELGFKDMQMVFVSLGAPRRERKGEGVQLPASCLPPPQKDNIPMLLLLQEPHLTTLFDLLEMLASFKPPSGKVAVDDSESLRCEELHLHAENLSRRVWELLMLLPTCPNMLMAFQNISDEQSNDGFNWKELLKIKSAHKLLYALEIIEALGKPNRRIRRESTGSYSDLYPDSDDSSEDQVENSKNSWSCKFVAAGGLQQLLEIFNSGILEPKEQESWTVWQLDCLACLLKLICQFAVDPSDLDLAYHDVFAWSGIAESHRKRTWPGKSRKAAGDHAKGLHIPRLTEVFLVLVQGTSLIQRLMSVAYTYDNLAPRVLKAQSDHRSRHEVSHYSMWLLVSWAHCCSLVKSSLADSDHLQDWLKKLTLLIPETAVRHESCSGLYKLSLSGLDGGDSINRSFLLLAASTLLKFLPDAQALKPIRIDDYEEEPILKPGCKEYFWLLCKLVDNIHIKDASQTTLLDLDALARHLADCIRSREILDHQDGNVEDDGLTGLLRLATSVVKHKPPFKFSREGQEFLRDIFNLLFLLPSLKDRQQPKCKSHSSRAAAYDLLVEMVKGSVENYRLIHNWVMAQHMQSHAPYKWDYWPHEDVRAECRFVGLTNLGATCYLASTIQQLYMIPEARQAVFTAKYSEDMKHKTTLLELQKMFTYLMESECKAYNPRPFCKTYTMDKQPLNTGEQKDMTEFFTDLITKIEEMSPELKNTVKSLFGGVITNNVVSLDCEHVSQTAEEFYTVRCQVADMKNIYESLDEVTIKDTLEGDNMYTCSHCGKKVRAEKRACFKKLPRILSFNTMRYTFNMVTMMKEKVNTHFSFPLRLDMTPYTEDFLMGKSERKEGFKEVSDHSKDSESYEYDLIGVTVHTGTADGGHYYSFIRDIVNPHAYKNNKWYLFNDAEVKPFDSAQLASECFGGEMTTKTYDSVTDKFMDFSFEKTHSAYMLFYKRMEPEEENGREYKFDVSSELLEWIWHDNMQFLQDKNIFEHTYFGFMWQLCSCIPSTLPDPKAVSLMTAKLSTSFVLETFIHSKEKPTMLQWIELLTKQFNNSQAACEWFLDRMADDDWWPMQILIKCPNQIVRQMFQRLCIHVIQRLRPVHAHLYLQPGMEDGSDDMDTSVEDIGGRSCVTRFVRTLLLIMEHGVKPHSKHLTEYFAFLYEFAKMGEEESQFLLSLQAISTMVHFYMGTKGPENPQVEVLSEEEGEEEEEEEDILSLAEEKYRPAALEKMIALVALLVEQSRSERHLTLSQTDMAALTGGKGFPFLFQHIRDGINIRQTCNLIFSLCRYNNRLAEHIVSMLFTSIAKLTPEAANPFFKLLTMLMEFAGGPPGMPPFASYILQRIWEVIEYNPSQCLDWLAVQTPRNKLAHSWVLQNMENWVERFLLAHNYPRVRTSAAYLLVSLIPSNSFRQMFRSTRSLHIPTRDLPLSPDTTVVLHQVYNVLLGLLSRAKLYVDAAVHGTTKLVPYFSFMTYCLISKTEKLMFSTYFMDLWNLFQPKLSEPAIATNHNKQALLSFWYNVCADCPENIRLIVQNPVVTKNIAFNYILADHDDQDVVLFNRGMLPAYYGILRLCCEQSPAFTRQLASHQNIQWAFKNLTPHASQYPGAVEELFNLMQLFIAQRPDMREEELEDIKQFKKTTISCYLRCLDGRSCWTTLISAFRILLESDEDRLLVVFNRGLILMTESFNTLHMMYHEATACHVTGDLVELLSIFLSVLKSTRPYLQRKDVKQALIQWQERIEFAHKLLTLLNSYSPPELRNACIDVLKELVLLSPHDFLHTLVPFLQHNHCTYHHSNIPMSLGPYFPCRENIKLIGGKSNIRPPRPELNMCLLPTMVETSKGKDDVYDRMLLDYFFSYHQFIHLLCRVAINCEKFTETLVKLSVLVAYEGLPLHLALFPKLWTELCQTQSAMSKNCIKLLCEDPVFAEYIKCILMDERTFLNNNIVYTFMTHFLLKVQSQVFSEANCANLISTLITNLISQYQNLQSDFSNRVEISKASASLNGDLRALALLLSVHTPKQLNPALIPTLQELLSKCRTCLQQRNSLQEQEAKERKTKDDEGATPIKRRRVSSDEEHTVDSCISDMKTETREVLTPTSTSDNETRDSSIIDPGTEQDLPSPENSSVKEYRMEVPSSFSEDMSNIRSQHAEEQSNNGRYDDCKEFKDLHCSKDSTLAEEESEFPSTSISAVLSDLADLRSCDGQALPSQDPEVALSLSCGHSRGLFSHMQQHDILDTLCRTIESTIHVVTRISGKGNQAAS
In short: (§1)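 Global-median-normalised Spectronaut label-free quantities were compared by unpaired t-test, and values are average log2 ratios of fragment over vehicle. Only proteins with ≥2 unique peptides were used. HEK293T lysate (495 µg per sample) was treated in triplicate with fragment at 200 µM or vehicle for 3 h and then with Biotin-Ahx-Ub-VS at 0.5 µM final for 1 h. Labelled DUBs were then NeutrAvidin-enriched, digested with LysC and trypsin, and run by diaPASEF LC-MS/MS.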

USP36 = biological target: T1, USP36 (UniProt Q9P275)
T1 sequence (whole entry): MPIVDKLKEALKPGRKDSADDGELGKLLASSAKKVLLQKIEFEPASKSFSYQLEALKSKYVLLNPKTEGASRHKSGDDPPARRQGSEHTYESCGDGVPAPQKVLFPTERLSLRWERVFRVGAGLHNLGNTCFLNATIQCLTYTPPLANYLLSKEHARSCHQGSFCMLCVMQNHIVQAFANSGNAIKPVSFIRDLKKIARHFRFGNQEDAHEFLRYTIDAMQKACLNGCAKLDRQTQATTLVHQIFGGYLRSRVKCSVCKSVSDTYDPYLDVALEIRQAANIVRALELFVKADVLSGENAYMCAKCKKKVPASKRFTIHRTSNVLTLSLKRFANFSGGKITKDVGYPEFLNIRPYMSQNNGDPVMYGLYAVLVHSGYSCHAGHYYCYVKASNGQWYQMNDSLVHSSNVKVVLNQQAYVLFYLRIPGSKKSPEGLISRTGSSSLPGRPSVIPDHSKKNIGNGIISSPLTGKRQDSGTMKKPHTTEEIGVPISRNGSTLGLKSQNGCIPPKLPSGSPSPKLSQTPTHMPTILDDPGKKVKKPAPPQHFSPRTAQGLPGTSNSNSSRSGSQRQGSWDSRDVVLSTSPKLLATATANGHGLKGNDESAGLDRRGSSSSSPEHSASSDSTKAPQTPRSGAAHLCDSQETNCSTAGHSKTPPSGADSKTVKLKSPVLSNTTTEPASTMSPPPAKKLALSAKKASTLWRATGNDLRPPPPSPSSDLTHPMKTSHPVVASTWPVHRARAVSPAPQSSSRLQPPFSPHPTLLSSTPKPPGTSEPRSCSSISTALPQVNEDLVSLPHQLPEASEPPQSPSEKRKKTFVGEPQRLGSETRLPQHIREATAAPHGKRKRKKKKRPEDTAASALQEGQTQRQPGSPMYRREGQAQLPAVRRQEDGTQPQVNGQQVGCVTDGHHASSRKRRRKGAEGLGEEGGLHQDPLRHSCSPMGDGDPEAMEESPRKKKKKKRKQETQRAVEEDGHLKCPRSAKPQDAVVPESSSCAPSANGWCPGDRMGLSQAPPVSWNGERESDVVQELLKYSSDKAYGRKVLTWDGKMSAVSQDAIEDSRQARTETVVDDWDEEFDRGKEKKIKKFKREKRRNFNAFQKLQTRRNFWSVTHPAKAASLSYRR
In short: as §1

USP38 = biological target: T2, USP38 (UniProt Q8NB14)
T2 sequence (whole entry): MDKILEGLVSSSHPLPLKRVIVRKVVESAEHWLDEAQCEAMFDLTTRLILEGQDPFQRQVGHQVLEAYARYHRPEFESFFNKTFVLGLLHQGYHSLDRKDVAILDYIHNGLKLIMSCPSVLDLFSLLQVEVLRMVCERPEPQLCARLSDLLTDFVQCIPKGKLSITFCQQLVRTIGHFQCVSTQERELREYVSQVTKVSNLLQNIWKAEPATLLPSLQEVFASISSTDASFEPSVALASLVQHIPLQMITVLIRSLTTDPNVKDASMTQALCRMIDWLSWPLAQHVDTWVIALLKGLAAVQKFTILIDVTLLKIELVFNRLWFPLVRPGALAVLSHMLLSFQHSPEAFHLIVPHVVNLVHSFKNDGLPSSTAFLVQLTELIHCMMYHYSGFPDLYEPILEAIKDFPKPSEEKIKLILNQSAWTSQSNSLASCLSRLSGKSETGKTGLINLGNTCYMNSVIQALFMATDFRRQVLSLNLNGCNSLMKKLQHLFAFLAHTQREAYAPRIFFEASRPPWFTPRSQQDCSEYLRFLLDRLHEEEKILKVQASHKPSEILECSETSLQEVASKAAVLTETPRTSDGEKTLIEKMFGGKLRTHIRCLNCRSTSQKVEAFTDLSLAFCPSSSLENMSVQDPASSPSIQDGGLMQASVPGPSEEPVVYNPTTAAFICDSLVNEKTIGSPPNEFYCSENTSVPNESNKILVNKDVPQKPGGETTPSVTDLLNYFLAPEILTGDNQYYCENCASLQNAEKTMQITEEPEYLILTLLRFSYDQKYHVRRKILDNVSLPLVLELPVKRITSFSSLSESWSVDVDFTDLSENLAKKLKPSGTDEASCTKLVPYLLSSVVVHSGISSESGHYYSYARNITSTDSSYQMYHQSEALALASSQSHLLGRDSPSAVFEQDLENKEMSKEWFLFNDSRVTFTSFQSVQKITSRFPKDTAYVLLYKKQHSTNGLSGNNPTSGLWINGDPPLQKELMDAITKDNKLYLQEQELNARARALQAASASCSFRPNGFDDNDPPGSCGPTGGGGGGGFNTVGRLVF
In short: as §1

USP39 = biological target: T3, USP39 (UniProt Q53GS9)
T3 sequence (whole entry): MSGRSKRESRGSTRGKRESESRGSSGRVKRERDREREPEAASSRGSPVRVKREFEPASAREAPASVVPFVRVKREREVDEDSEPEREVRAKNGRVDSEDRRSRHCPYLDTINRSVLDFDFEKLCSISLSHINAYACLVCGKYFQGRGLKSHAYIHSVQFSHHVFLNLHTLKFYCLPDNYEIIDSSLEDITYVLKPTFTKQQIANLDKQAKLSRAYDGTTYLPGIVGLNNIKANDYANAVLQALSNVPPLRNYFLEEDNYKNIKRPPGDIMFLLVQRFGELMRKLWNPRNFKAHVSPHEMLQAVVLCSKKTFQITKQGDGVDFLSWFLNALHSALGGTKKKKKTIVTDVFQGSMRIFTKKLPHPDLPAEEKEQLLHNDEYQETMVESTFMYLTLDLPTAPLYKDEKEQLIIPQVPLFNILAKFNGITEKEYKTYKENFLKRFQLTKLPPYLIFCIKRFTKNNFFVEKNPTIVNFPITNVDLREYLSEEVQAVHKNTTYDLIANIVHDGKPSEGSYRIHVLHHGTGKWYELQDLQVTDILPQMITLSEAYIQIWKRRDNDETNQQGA
In short: as §1

USP4 = biological target: T4, USP4 (UniProt Q13107)
T4 sequence (whole entry): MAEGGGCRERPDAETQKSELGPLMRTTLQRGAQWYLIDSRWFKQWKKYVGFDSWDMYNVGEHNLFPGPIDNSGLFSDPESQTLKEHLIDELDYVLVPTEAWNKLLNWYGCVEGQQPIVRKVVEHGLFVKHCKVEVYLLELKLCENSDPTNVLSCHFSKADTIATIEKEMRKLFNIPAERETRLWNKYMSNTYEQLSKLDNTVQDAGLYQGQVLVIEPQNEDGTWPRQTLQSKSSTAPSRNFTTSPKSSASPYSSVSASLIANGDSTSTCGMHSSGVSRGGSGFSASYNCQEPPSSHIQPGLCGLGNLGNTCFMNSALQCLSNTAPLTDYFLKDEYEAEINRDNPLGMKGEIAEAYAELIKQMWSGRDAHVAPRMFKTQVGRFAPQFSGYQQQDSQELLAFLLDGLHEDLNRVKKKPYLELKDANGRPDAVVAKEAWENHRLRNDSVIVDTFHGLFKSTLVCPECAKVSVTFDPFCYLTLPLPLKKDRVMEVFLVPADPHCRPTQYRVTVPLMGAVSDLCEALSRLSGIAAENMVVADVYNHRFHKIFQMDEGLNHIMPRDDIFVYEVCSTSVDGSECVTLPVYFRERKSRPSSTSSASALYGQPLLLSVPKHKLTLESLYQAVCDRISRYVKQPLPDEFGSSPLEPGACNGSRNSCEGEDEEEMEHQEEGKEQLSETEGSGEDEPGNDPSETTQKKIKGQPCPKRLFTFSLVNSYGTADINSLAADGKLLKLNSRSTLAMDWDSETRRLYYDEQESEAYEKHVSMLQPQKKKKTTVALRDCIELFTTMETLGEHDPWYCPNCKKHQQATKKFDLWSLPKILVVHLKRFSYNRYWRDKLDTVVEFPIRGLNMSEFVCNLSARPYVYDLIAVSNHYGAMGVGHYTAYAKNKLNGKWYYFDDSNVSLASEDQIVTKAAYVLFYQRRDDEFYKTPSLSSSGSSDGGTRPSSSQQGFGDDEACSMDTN
In short: as §1

Measured: log2 ratio of Biotin-Ahx-Ub-VS probe labelling

NC(=O)C(Cc1ccccc1)NC(=O)CCl (stereo not given)
inactive: USP34 -0.217 | USP36 0.0618 | USP38 -0.0263 | USP39 -0.257 | USP4 0.0089
